Our source for the growth inhibition values is PubChem BioAssay (NCI).

The panel holds about 79,000 compounds, 15% with a hit somewhere; the sample as a whole holds those more often. Values without a mark were called inactive. Activity calls are given as the source filed them. Cut-off read from the data, not from the text of the source: active = growth inhibition above about 70%; inactive = the rest.

Experiment [1] can be described thus: NCI Yeast Anticancer Drug Screen. Data for the rad50 strain (AID 155).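 Note: 0% = growth of vehicle-only cultures of the same strain.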 To be noted: S. cerevisiae rad50 strain growth inhibition, stronger effect = higher value. A digest of the protocol: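 Readout: growth inhibition relative to vehicle-treated cultures. Compound exposure was carried out in a genetically defined yeast strain deficient in DNA damage repair.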
Experiment [2] is described as follows: NCI Yeast Anticancer Drug Screen. Data for the mec2-1 strain (AID 157). To be noted: S. cerevisiae mec2-1 strain, stronger effect = higher value. A digest of the protocol: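 Each compound was tested on mec2-1 yeast, a strain altered in DNA damage repair or cell cycle control. Growth inhibition is reported relative to vehicle.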
Experiment [3] can be described thus: NCI Yeast Anticancer Drug Screen. Data for the sgs1 mgt1 strain (AID 161).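 Note: 0% = growth of cultures given vehicle only.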 To be noted: S. cerevisiae sgs1 mgt1 strain, stronger effect = higher value. A digest of the protocol:
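Test agents were incubated with a DNA-repair-mutant yeast strain. Growth was then read and compared against vehicle-treated controls.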

The nature of experiment [4]: NCI Yeast Anticancer Drug Screen. Data for the cln2 rad14 strain (AID 165).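 Note: 0% = growth equal to vehicle treated cultures.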 To be noted: S. cerevisiae cln2 rad14 strain, stronger effect = higher value. Summed up:
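Test compounds were added to cln2 rad14 yeast cultures; inhibition of growth was then determined by comparison with vehicle treatment.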

The nature of experiment [5]: NCI Yeast Anticancer Drug Screen. Data for the bub3 strain (AID 167). To be noted: S. cerevisiae bub3 mutant strain, stronger effect = higher value. Summed up:
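Readout: yeast growth inhibition, expressed relative to vehicle-only wells. The test organism is a mutant strain from a panel with lesions in DNA repair or checkpoint genes.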

A short description of experiment [6]: NCI Yeast Anticancer Drug Screen. Data for the mlh1 rad18 strain (AID 175). To be noted: S. cerevisiae mlh1 rad18 strain growth inhibition, stronger effect = higher value. Summed up:
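Inhibition values reflect reduced growth of mutant yeast versus vehicle-treated controls following compound exposure; the mutations affect DNA damage repair.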

Setting [7] is: at 5.0 µM (retest, dose inferred, filed as 0.5).
Setting [8] is: at 50.0 µM (retest, dose inferred, filed as 5.0).

In the case of `CN(Cc1ccccc1)c1nc(=[N+](C)C)ss1`, the growth inhibition in experiment [1] (setting [7]) was 5%; in experiment [1] (setting [8]) it was -1%; in experiment [1] (at 50.0 µM), 4.35%; in experiment [2] (setting [7]), -5%; in experiment [2] (setting [8]) it was -1%; in experiment [2] (at 50.0 µM), 8.8%. Besides, the growth inhibition in experiment [3] (setting [7]) was 11%; in experiment [3] (setting [8]), 8%; in experiment [3] (at 50.0 µM), 26.3%; in experiment [4] (setting [7]), 17%; in experiment [4] (setting [8]), 15%; in experiment [4] (at 50.0 µM), -30.9%. The growth inhibition in experiment [5] (setting [7]) is 14%; in experiment [5] (setting [8]), 11%; in experiment [5] (at 50.0 µM), 12.2%; in experiment [6] (setting [7]), 10%; in experiment [6] (setting [8]), 16%; in experiment [6] (at 50.0 µM), 33.4%.
On to `CC(=O)C1C(S)CC2C3CC=C4CC(O)CCC4(C)C3CCC21C` (stereo not given), for which the growth inhibition in experiment [1] (setting [7]) was 1%; in experiment [1] (setting [8]), 98% (active); in experiment [1] (at 50.0 µM) it was 98.8% (active); in experiment [2] (setting [7]), 7%; in experiment [2] (setting [8]), 98% (active); in experiment [2] (at 50.0 µM) it was 98.5% (active). Also, the growth inhibition in experiment [3] (setting [7]) is -8%; in experiment [3] (setting [8]) it was 98% (active); in experiment [3] (at 50.0 µM), 98.7% (active); in experiment [4] (setting [7]), -7%; in experiment [4] (setting [8]) it was 98% (active); in experiment [4] (at 50.0 µM) it was 98% (active). The growth inhibition in experiment [5] (setting [7]) is 8%; in experiment [5] (setting [8]) it was 98% (active); in experiment [5] (at 50.0 µM), 50.9%; in experiment [6] (setting [7]), 0%; in experiment [6] (setting [8]), 98% (active); in experiment [6] (at 50.0 µM), 98.8% (active).
For `CCC1CCC(CC)C1=O` (stereo not given), the growth inhibition is 1% in experiment [1] (setting [7]); 5% in experiment [1] (setting [8]); 94.2% (active) in experiment [1] (at 50.0 µM); -2% in experiment [2] (setting [7]); -1% in experiment [2] (setting [8]); 93.9% (active) in experiment [2] (at 50.0 µM). Further, the growth inhibition in experiment [3] (setting [7]) was 0%; in experiment [3] (setting [8]) it was 3%; in experiment [3] (at 50.0 µM), 51.6%; in experiment [4] (setting [7]), -2%; in experiment [4] (setting [8]), 3%; in experiment [4] (at 50.0 µM), 36.5%. The growth inhibition in experiment [5] (setting [7]) was 2%; in experiment [5] (setting [8]), 4%; in experiment [5] (at 50.0 µM) it was 97.4% (active); in experiment [6] (setting [7]), -2%; in experiment [6] (setting [8]) it was 7%; in experiment [6] (at 50.0 µM), 43.2%.
As to `O=C(CC1(O)C(=O)Nc2c(Cl)cc(Cl)cc21)c1ccc(Br)cc1` (stereo not given), the growth inhibition in experiment [1] (setting [7]) is 3%; in experiment [1] (setting [8]), 3%; in experiment [1] (at 50.0 µM), 93.1% (active); in experiment [2] (setting [7]), -9%; in experiment [2] (setting [8]), -9%; in experiment [2] (at 50.0 µM) it was 92% (active). The growth inhibition in experiment [3] (setting [7]) is -23%; in experiment [3] (setting [8]) it was -23%; in experiment [3] (at 50.0 µM), 92% (active); in experiment [4] (setting [7]) it was -8%; in experiment [4] (setting [8]), -8%; in experiment [4] (at 50.0 µM), 91.8% (active). The growth inhibition in experiment [5] (setting [7]) is 7%; in experiment [5] (setting [8]), 7%; in experiment [5] (at 50.0 µM), 94.3% (active); in experiment [6] (setting [7]), -1%; in experiment [6] (setting [8]), -1%; in experiment [6] (at 50.0 µM) it was 92.7% (active).
With `Cc1nc2c(=O)[nH]c3ccc(Cl)cc3c2o1`, the growth inhibition in experiment [1] (setting [7]) is 3%; in experiment [1] (setting [8]), 60%; in experiment [1] (at 50.0 µM), 42.5%; in experiment [2] (setting [7]) it was 3%; in experiment [2] (setting [8]), 59%; in experiment [2] (at 50.0 µM) it was 38.1%. For the same compound, the growth inhibition in experiment [3] (setting [7]) was 9%; in experiment [3] (setting [8]) it was 90% (active); in experiment [3] (at 50.0 µM), 40.7%; in experiment [4] (setting [7]) it was 7%; in experiment [4] (setting [8]), 12%; in experiment [4] (at 50.0 µM) it was 77.3% (active). Also, the growth inhibition in experiment [5] (setting [7]) was 6%; in experiment [5] (setting [8]) it was 75% (active); in experiment [5] (at 50.0 µM), 60.2%; in experiment [6] (setting [7]), 8%; in experiment [6] (setting [8]) it was 89% (active); in experiment [6] (at 50.0 µM) it was 46.2%.
For the compound `O=c1cc(CI)oc2ccccc12`, the growth inhibition in experiment [1] (setting [7]) was 34%; in experiment [1] (setting [8]), 99% (active); in experiment [1] (at 50.0 µM) it was 99.4% (active); in experiment [2] (setting [7]) it was 57%; in experiment [2] (setting [8]), 99% (active); in experiment [2] (at 50.0 µM), 99.5% (active). Further, the growth inhibition was 46% in experiment [3] (setting [7]); 99% (active) in experiment [3] (setting [8]); 99.6% (active) in experiment [3] (at 50.0 µM); 20% in experiment [4] (setting [7]); 100% (active) in experiment [4] (setting [8]); 85.7% (active) in experiment [4] (at 50.0 µM). Also, the growth inhibition is 45% in experiment [5] (setting [7]); 99% (active) in experiment [5] (setting [8]); 94% (active) in experiment [5] (at 50.0 µM); 36% in experiment [6] (setting [7]); 99% (active) in experiment [6] (setting [8]); 99.5% (active) in experiment [6] (at 50.0 µM).
Regarding `Cc1c(C2CC(=O)NC2=O)c2ccccc2n1C` (stereo not given), the growth inhibition in experiment [1] (setting [7]) is 3%; in experiment [1] (setting [8]), 3%; in experiment [1] (at 50.0 µM) it was 6.55%; in experiment [2] (setting [7]), -1%; in experiment [2] (setting [8]), 0%; in experiment [2] (at 50.0 µM), 6.25%. Besides, the growth inhibition was -1% in experiment [3] (setting [7]); -1% in experiment [3] (setting [8]); -13.8% in experiment [3] (at 50.0 µM); -4% in experiment [4] (setting [7]); -5% in experiment [4] (setting [8]); 69% in experiment [4] (at 50.0 µM). Moreover, the growth inhibition in experiment [5] (setting [7]) is 4%; in experiment [5] (setting [8]), 3%; in experiment [5] (at 50.0 µM) it was -20.6%; in experiment [6] (setting [7]), 2%; in experiment [6] (setting [8]), 3%; in experiment [6] (at 50.0 µM) it was 7.8%.
`O=Nc1ccccc1N=O`: the growth inhibition in experiment [1] (setting [7]) is 48%; in experiment [1] (setting [8]), 99% (active); in experiment [1] (at 50.0 µM), 99.5% (active); in experiment [2] (setting [7]), 30%; in experiment [2] (setting [8]), 99% (active); in experiment [2] (at 50.0 µM), 99.4% (active). In addition, the growth inhibition was 59% in experiment [3] (setting [7]); 99% (active) in experiment [3] (setting [8]); 99.2% (active) in experiment [3] (at 50.0 µM); 36% in experiment [4] (setting [7]); 97% (active) in experiment [4] (setting [8]); 98.3% (active) in experiment [4] (at 50.0 µM). Besides, the growth inhibition was 80% (active) in experiment [5] (setting [7]); 99% (active) in experiment [5] (setting [8]); 99.3% (active) in experiment [5] (at 50.0 µM); 91% (active) in experiment [6] (setting [7]); 99% (active) in experiment [6] (setting [8]); 99.4% (active) in experiment [6] (at 50.0 µM).
Turning to `O=[N+]([O-])c1ccc(C2=CSc3ccccc3N2)cc1`, the growth inhibition is -17% in experiment [1] (setting [7]); 6% in experiment [1] (setting [8]); 49.7% in experiment [1] (at 50.0 µM); -30% in experiment [2] (setting [7]); -5% in experiment [2] (setting [8]); 59.4% in experiment [2] (at 50.0 µM). The growth inhibition is -11% in experiment [3] (setting [7]); -7% in experiment [3] (setting [8]); 58% in experiment [3] (at 50.0 µM); 11% in experiment [4] (setting [7]); 25% in experiment [4] (setting [8]); 22.9% in experiment [4] (at 50.0 µM). The growth inhibition in experiment [5] (setting [7]) was -16%; in experiment [5] (setting [8]), 19%; in experiment [5] (at 50.0 µM), 73.4% (active); in experiment [6] (setting [7]), -43%; in experiment [6] (setting [8]), 31%; in experiment [6] (at 50.0 µM), 58.2%.
As for `CS(=O)(=O)OCCN(CCOS(C)(=O)=O)c1ccc(C=Nc2cccc(Cl)c2)cc1`, the growth inhibition in experiment [1] (setting [7]) is 35%; in experiment [1] (setting [8]), 90% (active); in experiment [1] (at 50.0 µM), 92.7% (active); in experiment [2] (setting [7]), 40%; in experiment [2] (setting [8]), 91% (active); in experiment [2] (at 50.0 µM), 86.5% (active). The growth inhibition in experiment [3] (setting [7]) is 17%; in experiment [3] (setting [8]), 74% (active); in experiment [3] (at 50.0 µM), 88.8% (active); in experiment [4] (setting [7]), 17%; in experiment [4] (setting [8]), 86% (active); in experiment [4] (at 50.0 µM), 71.3% (active). Also, the growth inhibition in experiment [5] (setting [7]) was 1%; in experiment [5] (setting [8]), 50%; in experiment [5] (at 50.0 µM) it was 43%; in experiment [6] (setting [7]) it was 70% (active); in experiment [6] (setting [8]) it was 95% (active); in experiment [6] (at 50.0 µM), 96.7% (active).
